# Assay outcomes deposited in PubChem BioAssay by The Scripps Research Institute Molecular Screening Center.
# The list is not random: actives were taken first. Their share in the collection is about 2.8%.
# PAFAH1B2 inh = PAFAH1B2 (human) inhibition; P68402; recombinant PAFAH1B2, FP-rhodamine activity probe, fluorescence polarization; inhibition, % at 3.39 µM; 340,000 compounds, 1.2% hits;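 active means inhibition above the mean of all tested compounds plus 3 SD, cut at about 24% in these data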;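 further: 0% = enzyme with DMSO and 100% = wells lacking PAFAH1B2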
# Target sequence (P68402 whole entry, looked up): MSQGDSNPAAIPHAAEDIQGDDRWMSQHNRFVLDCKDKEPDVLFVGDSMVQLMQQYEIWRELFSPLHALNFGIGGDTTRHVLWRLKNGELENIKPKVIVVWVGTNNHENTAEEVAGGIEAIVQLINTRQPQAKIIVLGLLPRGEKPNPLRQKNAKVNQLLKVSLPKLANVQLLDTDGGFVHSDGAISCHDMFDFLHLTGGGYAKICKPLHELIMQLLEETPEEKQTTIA
# PME-1 inh = blocks human protein phosphatase methylesterase 1. 320,000 compounds, 0.53% hits. Q9Y570. recombinant PME-1, FP-Rh probe fluorescence polarization. inhibition, % at 5.9 µM. AID 2130;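 active means inhibition above the campaign mean of all compounds plus 3 SD, cut at about 26% in these data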;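 further: competitive labeling of PME-1 active site by serine hydrolase directed probe; 0% = PME-1 with DMSO and 100% = wells lacking PME-1 enzyme; inhibitors block probe labeling so polarization falls and inhibition rises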
# Target sequence (Q9Y570 whole entry, looked up): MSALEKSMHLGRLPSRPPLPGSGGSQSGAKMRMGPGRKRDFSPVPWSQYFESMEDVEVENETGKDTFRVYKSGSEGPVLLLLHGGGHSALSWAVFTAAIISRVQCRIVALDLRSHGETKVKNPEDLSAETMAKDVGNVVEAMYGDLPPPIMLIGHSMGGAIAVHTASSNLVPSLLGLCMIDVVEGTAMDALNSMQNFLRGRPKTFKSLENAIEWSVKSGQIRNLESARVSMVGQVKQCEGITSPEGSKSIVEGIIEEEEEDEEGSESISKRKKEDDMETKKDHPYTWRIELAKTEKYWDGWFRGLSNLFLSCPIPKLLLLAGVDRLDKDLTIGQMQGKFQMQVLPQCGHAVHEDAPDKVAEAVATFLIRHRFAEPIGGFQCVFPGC
# pPAFAH FP inh = inhibitors of human plasma PAF acetylhydrolase (pPAFAH); Q13093; recombinant pPAFAH, FP-rhodamine probe fluorescence polarization; inhibition, % at 3.39 µM; 330,000 compounds, 1.5% hits;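 active means inhibition above the mean inhibition across the screen plus 3 SD, cut at about 25% in these data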;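 further: inhibitors block binding of the rhodamine activity-based probe so polarization drops; 0% = enzyme with DMSO and 100% = wells lacking pPAFAH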
# PAFAH1B3 inh = PAFAH1B3 (human) inhibition. 340,000 compounds, 0.28% hits. inhibition, % at 3.39 µM. recombinant PAFAH1B3, FP-rhodamine probe, fluorescence polarization. Q15102;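 active means inhibition above the screen-wide average of all tested compounds plus 3 SD, cut at about 25% in these data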;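 further: 0% = enzyme with DMSO only and 100% = wells lacking PAFAH1B3 protein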
# PAFAH2 FP inh = PAFAH2 (human) inhibition; Q99487; recombinant PAFAH2, FP-rhodamine activity probe, fluorescence polarization; 340,000 compounds, 0.99% hits; inhibition, % at 3.39 µM;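 active means inhibition above the mean over all tested compounds plus 3 SD, cut at about 30% in these data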;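 further: inhibitors block probe labeling of enzyme so polarization drops; 0% = enzyme with DMSO and 100% = wells lacking PAFAH2 protein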
# Fam108B inh = counter-screen for RBBP9 inhibitors: inhibitors of mouse Fam108B; 300,000 compounds, 0.33% hits; recombinant Fam108B, FP-Rh probe fluorescence polarization; inhibition, % at 9.51 µM;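 active means inhibition above the screen mean inhibition plus 3 SD, computed separately per campaign, cut at about 18% in these data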;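 further: inhibitors lower polarization as less probe binds the enzyme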
# PAFAH2 confirm = confirmation of human PAFAH2 inhibitors | shares compounds with PAFAH2 FP inh | recombinant PAFAH2, FP-rhodamine activity probe, fluorescence polarization | inhibition, % at 3.39 µM | 2,300 compounds, 65% hits | AID 493030;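 active means mean inhibition over three repeats above a set limit taken from the earlier primary screen, cut at about 30% in these data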;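 further: inhibitor blocks binding of rhodamine activity probe so polarization falls; 0% = enzyme with DMSO and 100% = wells lacking PAFAH2 protein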
# * hit, by the source's call; nt = not tested or not shown.
SMILES,PAFAH1B2 inh,PME-1 inh,pPAFAH FP inh,PAFAH1B3 inh,PAFAH2 FP inh,Fam108B inh,PAFAH2 confirm
CCN(CC)c1ccc(C(=O)OCC(=O)Nc2cc(C)on2)cc1,0.2,6.5,16.0,6.3,90.0*,nt,66.0*
CCOc1cc(C(=O)OCC(=O)Nc2cc(C)on2)ccc1OCC(C)C,0.5,3.5,-0.1,6.7,32.5*,-0.8,29.2
O=C(COC(=O)c1ccc(CO)cc1)Nc1ccc(OC(F)F)cc1,2.3,-8.8,-5.7,3.6,81.5*,1.8,74.2*
O=C(COC(=O)/C=C/c1ccc(S(=O)(=O)N2CCOCC2)cc1)Nc1ccccc1F,5.9,nt,9.1,9.8,59.5*,nt,42.1*
Cc1ccc(C(=O)c2ccccc2C(=O)OCC(=O)NCCc2ccc(Cl)cc2Cl)cc1,5.3,3.1,1.9,3.4,46.0*,-8.8,48.9*
CCCCn1cnc2sc(-c3ccccc3)cc2c1=O,5.5,-2.5,1.4,2.3,2.7,3.9,nt
Cc1ccc(C(=O)OCC(=O)NCc2ccco2)cc1S(=O)(=O)N1CCOCC1,-0.5,-3.6,17.3,6.1,44.5*,-0.9,39.2*
CCN(CC)S(=O)(=O)c1ccc(N2CCOCC2)c(NC(=O)COc2ccccc2)c1,-0.4,8.4,9.4,10.4,7.0,-1.5,nt
Cc1c(C(=O)OCC(=O)Nc2ccc3c(c2)OCO3)cccc1[N+](=O)[O-],5.8,-6.3,3.6,-3.9,72.0*,5.5,64.5*
Cc1cc(NC(=O)COC(=O)c2ccccc2S(=O)(=O)N(C)c2ccccc2)no1,-0.5,10.3,2.4,1.5,45.8*,-0.9,0.7
O=C1CCC([N+](=O)[O-])C(c2ccc(Cl)cc2)N1 (configuration not stated),6.0,-1.3,-7.1,3.9,-2.5,0.3,nt
Cc1ccc(C(=O)OCC(=O)NCc2cccs2)cc1C,2.9,3.3,7.3,-2.0,54.3*,2.3,50.9*
Cc1cc(OCCCC(=O)NCCc2nnc3ccccn23)ccc1Cl,-3.5,nt,0.6,0.4,1.3,nt,nt
CCN(CC)S(=O)(=O)c1ccc(OC)c(NC(=O)c2ccc3c(c2)OCO3)c1,7.5,5.5,5.5,1.9,7.4,4.7,nt
Cc1noc(C)c1COc1ccc(C(=O)OCC(=O)OC(C)(C)C)cc1,1.2,0.1,8.6,8.2,32.4*,-1.8,29.5
COCCn1c(CN2CCN(C(c3ccccc3)c3ccccc3)CC2)nc2c1c(=O)n(C)c(=O)n2C,1.6,nt,nt,3.8,0.3,nt,nt
COc1ccc(S(=O)(=O)Cc2ccc(C(=O)NCCc3cc(OC)ccc3OC)o2)cc1,3.5,3.0,1.8,3.1,5.8,-2.3,nt
CN(C)C1(CNC(=O)c2cccc(S(=O)(=O)NCc3ccccc3)c2)CCCCC1,6.9,2.9,2.3,-0.4,1.8,nt,nt
O=C(COC(=O)/C=C/c1ccc(S(=O)(=O)N2CCOCC2)cc1)NCc1ccc(F)cc1,2.4,3.7,8.6,20.7,38.7*,0.8,34.5*
O=C(COC(=O)c1ccco1)NCCc1ccc(Cl)cc1,6.6,-10.8,-1.6,8.2,48.7*,nt,30.7*
Cc1cccc(N2NC(=O)/C(=C/c3ccc(-c4ccc(Cl)c(C(=O)O)c4)o3)C2=O)c1,17.2,nt,nt,23.9,32.4*,nt,19.7
O=C1CCCN1CCCNc1ccc2nnc(CCC(=O)N3CCN(c4ccccc4)CC3)n2n1,-0.3,-2.1,2.3,6.1,-3.8,-2.3,nt
NC(=O)Cn1c2[n+](c3ccccc31)CC(O)CS2 (configuration not stated),5.3,-6.4,0.7,4.8,5.0,2.6,nt
O=C(O)COc1ccccc1/C=C1\SC(=S)N(/N=C/c2ccccc2O)C1=O,3.6,7.0,1.6,14.4,41.9*,-2.1,31.9*
CC1(OC(=O)c2ccc(Cl)nc2)C(=O)C=C2C=C3CCCN3C=C2C1=O (configuration not stated),10.7,0.8,15.1,14.0,11.5,4.4,nt
SMILES,PAFAH1B2 inh,PME-1 inh,pPAFAH FP inh,PAFAH1B3 inh,PAFAH2 FP inh,Fam108B inh,PAFAH2 confirm
COC(=O)[C@H](CCSC)NC(=O)Cn1cnc(C(=O)Nc2ccc(C)c(C)c2)n1,-0.4,nt,-2.2,8.9,-7.4,nt,nt
CC(NC(=O)c1ccco1)C(=O)N1CCN(S(=O)(=O)c2ccccc2C#N)CC1 (configuration not stated),4.0,8.2,1.1,1.2,5.1,nt,nt
O=C(ON=C1CCSCC1)c1ccccc1,0.7,1.3,7.6,4.8,77.5*,1.2,76.1*
COc1ccc(/C=C/C(=O)OCC(=O)NC(C)CCc2ccccc2)cc1 (configuration not stated),6.8,nt,6.7,6.8,68.5*,nt,55.2*
CCOc1ncccc1C(=O)OCC(=O)Nc1ccc2c(c1)OCCO2,-0.2,-1.6,20.9,5.3,55.2*,nt,47.0*
CCNC(=O)NC(=O)C(C)OC(=O)C1CCN(S(=O)(=O)c2ccccc2C(=O)OC)CC1 (configuration not stated),6.4,2.4,3.5,5.5,3.1,2.0,nt
O=C(Nc1ccc(Cl)cc1)[C@@H]1[C@@H]2C(=O)N(c3ccc(Cl)cc3)C(=O)[C@@H]2[C@H]2C=CC=NN21,-1.8,-5.2,23.9,2.9,33.4*,-3.0,-3.4
NC(=O)Nc1ccc(C(=O)OCC(=O)N2CCc3ccccc3C2)cc1,-0.1,-5.2,-2.2,-4.6,53.7*,nt,47.5*
Cc1ccc2[nH]c3c(=O)n(CC(=O)NCCCN4CCN(c5ccc(F)cc5)CC4)ncc3c2c1,18.5,-3.0,4.0,-2.1,0.5,-1.7,nt
COc1ccc(NS(=O)(=O)c2cccc(NC(=O)c3ccc(Cl)nc3)c2)cc1,1.1,-10.5,16.6,-10.0,-10.9,-7.6,nt
Cc1ccc(/C=C2\SC(=S)N(CCC(=O)NNC(=O)c3ccncc3)C2=O)cc1,nt,-0.3,8.8,nt,nt,-3.0,nt
Cc1ccc(O)c(NC(=O)CSc2n[nH]c(-c3ccccc3)n2)c1,4.3,4.5,7.5,2.9,5.9,-2.1,nt
CCOc1ccc(NS(=O)(=O)c2ccc(NC(=O)c3ccccc3C(=O)O)cc2)cc1,6.4,-4.6,23.2,4.4,2.6,3.0,nt
Cn1cnnc1SCC(=O)Nc1sc2c(c1C(N)=O)CCC2,13.8,2.1,34.4*,21.8,37.8*,15.4,11.9
COc1cc(C(=O)OCC(=O)c2c[nH]c3ccccc23)ccc1OCC(=O)N1CCOCC1,4.3,-10.8,-11.4,-5.0,33.6*,-12.6,19.8
O=C(O)c1ccc(C(=O)C(=O)c2ccccc2)cc1,3.5,1.4,14.0,8.8,-4.8,-5.0,nt
O=C(COC(=O)/C=C/c1ccccc1Cl)NCCc1ccc(Cl)cc1Cl,0.6,-6.8,6.4,6.1,66.3*,-7.8,52.2*
O=C(N=C1SC2CS(=O)(=O)CC2N1Cc1ccc(Cl)cc1)C1CC1 (configuration not stated),4.1,-5.2,6.8,6.9,2.5,0.5,nt
COc1ccccc1/C=N/OC(=O)c1ccc(F)cc1,7.2,5.5,5.1,5.0,77.3*,2.5,64.0*
